# PubChem BioAssay (EPA / NIEHS)
# Values joined by “and” are separate entries in the source; they are usually repeats but may differ in a detail not shown here. Equal values may be shown once. Results filed as inconclusive are left out. Where a structure was tested more than once in an assay, its records may differ in their call. Active and inactive are the calls of the source. Rule for the calls: active = hit-call score of the fitted dose curve at least 0.9, where 1 is the maximum; inconclusive = response in the unintended direction; inactive = score below 0.9.
# Target: human Peroxisome Proliferator-activated Receptor alpha (PPARa), PPARA (gene 5465) (UniProt Q07869)
# Assay: NVS_NR_hPPARa: NovaScreen (NVS) Nuclear Receptor Binding Assay for human Peroxisome Proliferator-activated Receptor alpha (PPARa) (AID 2283359);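 note: activity means loss of TR-FRET signal versus DMSO baseline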
# Method in brief: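 Chemicals were first screened in duplicate at 25 uM, and active ones were retested across concentration series. Binding was monitored by TR-FRET one hour after dosing, with decreased signal against DMSO counted as activity.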
# Chain of human Peroxisome Proliferator-activated Receptor alpha (PPARa), PPARA (gene 5465) (Q07869 whole entry, looked up): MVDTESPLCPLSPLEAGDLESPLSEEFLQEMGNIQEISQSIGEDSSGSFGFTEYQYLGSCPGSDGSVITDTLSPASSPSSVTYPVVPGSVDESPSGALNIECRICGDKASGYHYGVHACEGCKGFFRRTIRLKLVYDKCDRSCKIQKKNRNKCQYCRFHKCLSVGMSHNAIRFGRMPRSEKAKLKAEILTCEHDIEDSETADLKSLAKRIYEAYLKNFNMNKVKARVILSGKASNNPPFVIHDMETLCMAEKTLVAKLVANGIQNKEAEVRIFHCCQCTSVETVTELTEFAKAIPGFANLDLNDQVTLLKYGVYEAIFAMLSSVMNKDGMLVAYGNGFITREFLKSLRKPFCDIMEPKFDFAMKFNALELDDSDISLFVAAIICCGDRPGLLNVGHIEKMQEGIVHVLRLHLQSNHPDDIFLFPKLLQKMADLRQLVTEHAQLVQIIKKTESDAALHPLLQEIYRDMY
row,Compound,outcome
1,CN(C)C(=O)Cl,inactive
2,ClC1=C(Cl)C2(Cl)C3C(Cl)C(Cl)CC3C1(Cl)C2(Cl)Cl (stereo not given),inactive
3,CC1(C)CN=C(NN=C(/C=C/c2ccc(C(F)(F)F)cc2)/C=C/c2ccc(C(F)(F)F)cc2)NC1,inactive
4,O=C(O)C(Cl)Cl,inactive
5,O=P(OCC(Br)CBr)(OCC(Br)CBr)OCC(Br)CBr (stereo not given),inactive
6,CCOP(=S)(OCC)SCSCC,inactive
7,O=C(CBr)OCc1ccccc1,inactive
8,O=P(Oc1ccccc1)(Oc1ccccc1)Oc1ccccc1,inactive
9,CCCCN(CCCC)N=O,inactive

# Target: PGR (gene 5241) (UniProt P06401)
# Assay: NVS_NR_hPR: NovaScreen (NVS) Nuclear Receptor Binding Assay for human Progestron Receptor (PR) (AID 2283360);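 note: active means loss of bound radioligand signal versus DMSO baseline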
# Method in brief: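 Cell-free radioligand binding using receptor protein extracted from T47D cells, read by scintillation counting 18 hours after dosing. Loss of signal relative to DMSO baseline indicates displacement; primary screen single concentration 25 uM in duplicate, actives followed in concentration series.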
# Chain of PGR (gene 5241) (P06401 whole entry, looked up): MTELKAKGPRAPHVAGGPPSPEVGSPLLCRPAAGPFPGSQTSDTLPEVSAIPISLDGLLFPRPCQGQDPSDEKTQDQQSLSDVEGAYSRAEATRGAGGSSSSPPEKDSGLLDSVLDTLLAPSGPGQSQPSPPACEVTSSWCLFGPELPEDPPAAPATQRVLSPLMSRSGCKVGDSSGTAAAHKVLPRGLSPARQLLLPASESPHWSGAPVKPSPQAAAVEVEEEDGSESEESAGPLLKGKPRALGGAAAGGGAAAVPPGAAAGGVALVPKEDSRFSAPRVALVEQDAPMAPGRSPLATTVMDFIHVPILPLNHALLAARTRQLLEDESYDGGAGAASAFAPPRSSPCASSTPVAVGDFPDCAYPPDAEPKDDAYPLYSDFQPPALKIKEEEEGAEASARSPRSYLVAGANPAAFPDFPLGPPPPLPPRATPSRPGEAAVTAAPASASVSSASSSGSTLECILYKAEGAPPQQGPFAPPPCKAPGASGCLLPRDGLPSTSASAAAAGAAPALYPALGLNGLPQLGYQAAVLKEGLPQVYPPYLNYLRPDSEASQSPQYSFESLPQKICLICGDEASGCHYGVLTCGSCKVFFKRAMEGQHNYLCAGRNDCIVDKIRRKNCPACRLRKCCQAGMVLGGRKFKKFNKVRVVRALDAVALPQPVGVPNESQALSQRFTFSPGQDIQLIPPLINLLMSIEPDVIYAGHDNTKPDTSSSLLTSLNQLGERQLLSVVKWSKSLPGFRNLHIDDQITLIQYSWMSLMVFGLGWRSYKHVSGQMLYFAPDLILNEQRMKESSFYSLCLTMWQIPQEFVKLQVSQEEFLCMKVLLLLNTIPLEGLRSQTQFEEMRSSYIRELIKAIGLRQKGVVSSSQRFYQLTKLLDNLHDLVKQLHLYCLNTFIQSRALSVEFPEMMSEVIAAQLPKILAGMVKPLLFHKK
row,Compound,outcome
1,CCCCN(CCCC)SN(C)C(=O)Oc1cccc2c1OC(C)(C)C2,inactive
2,Nc1cc2c3c(c1)C(c1ccccc1)=N[C@@H](NC(=O)c1cccnc1)C(=O)N3CC2,inactive
3,CSC(C)(C)C=NO,inactive
4,CC(C)(C)c1ccccc1OP(=O)(Oc1ccccc1)Oc1ccccc1,inactive
5,CC(Cl)CN(C)C (stereo not given),inactive
6,CCOP(=S)(Oc1ccc([N+](=O)[O-])cc1)c1ccccc1 (stereo not given),inactive

# Target: Retinoic acid receptor alpha (Homo sapiens) (UniProt P10276)
# Assay: NVS_NR_hRARa_Agonist: NovaScreen (NVS) Nuclear Receptor Binding Assay for human Retinoic Acid Alpha Receptor Agonism (RAR) (AID 2283361)
# Method in brief: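 Readout is time-resolved fluorescence resonance energy transfer after a 2 h exposure of cell-free extracted receptor protein. Initial testing used 25 uM in duplicate, with concentration-response follow-up for active chemicals.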
# Chain of Retinoic acid receptor alpha (Homo sapiens) (P10276 whole entry, looked up): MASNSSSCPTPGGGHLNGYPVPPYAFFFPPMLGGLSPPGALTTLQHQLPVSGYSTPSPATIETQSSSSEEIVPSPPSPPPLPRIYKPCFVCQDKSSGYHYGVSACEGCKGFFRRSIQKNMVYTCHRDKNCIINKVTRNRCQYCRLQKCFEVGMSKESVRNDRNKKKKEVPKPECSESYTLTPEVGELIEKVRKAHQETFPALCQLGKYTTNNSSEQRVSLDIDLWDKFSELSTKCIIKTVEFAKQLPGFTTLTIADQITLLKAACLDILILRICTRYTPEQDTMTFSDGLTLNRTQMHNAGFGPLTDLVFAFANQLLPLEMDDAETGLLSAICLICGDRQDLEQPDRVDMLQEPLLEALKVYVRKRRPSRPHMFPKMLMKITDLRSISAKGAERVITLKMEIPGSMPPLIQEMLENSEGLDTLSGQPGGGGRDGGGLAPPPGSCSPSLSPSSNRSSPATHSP
row,Compound,outcome
1,CCCCc1ccc(O)cc1,inactive
2,CCCCOCCOP(=O)(OCCOCCCC)OCCOCCCC,inactive
3,c1ccc2c(c1)Nc1ccccc1S2,inactive
4,Cc1cccc(N)c1,inactive

# Target: Glucocorticoid receptor (Homo sapiens) (UniProt P04150)
# Assay: NVS_NR_hGR: NovaScreen (NVS) Nuclear Receptor Binding Assay for human Glucocorticoid Receptor (GR) (AID 2283363)
# Method in brief: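 Competitive displacement of a labelled ligand was measured on cell-free receptor preparations after 16 h exposure. Initial testing used 25 uM in duplicate with plate controls; confirmed actives went into concentration series.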
# Chain of Glucocorticoid receptor (Homo sapiens) (P04150 whole entry, looked up): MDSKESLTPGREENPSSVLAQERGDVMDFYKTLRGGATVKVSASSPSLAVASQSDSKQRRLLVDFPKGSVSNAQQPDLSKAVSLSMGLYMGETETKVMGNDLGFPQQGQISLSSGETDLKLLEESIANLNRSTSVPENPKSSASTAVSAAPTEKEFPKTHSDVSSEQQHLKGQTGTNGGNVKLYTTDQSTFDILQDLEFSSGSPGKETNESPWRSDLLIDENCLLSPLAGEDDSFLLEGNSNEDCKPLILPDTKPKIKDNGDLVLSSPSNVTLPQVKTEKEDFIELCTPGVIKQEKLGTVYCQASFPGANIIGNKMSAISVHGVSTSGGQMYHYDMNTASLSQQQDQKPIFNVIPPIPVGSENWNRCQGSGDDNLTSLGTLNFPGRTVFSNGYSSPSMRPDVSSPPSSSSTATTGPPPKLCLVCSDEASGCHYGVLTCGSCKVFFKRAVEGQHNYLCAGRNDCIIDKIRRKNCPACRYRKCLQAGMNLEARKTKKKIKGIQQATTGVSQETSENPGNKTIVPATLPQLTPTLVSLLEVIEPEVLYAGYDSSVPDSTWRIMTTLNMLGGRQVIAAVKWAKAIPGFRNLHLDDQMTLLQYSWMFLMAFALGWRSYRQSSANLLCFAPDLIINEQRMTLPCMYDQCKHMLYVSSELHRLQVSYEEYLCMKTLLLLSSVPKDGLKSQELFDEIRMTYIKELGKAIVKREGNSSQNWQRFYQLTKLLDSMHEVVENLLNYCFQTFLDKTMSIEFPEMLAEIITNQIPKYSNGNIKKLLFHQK
Compound,AC50,outcome
C=CC(=O)OCC(CC)(COC(=O)C=C)COC(=O)C=C,14 µM (active),
ClC1=C(Cl)C2(Cl)C3C(Cl)C(Cl)CC3C1(Cl)C2(Cl)Cl (stereo not given),,inactive
CC(C)Nc1ccc(Nc2ccccc2)cc1,25 µM (active),
CSC(C)(C)C=NO,,inactive
CCCCCCCc1ccc(O)cc1,33.3 µM (active),inactive
CCOP(=S)(NC(C)C)Oc1ccccc1C(=O)OC(C)C (stereo not given),,inactive
c1ccc2c(c1)sc1ccccc12,0.179 µM (active),inactive
CCC(C)(C)c1ccc(O)cc1,,inactive
CCCCC(CC)COC(=O)c1c(Br)c(Br)c(Br)c(Br)c1C(=O)OCC(CC)CCCC (stereo not given),6.58 µM (active) and 6.59 µM (active),

# Target: Nuclear receptor subfamily 1 group I member 2 (Homo sapiens) (UniProt O75469)
# Assay: NVS_NR_hPXR: NovaScreen (NVS) Nuclear Receptor Binding Assay for human Pregnane X Receptor (PXR) (AID 2283365);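 note: a drop in FRET signal versus DMSO baseline means the compound binds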
# Method in brief: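 Cell-free binding assay with extracted human PXR protein, read by TR-FRET 2 h after dosing; loss of signal relative to DMSO baseline indicates binding. Primary screen at 25 uM in duplicate, actives retested in concentration series.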
# Chain of Nuclear receptor subfamily 1 group I member 2 (Homo sapiens) (O75469 whole entry, looked up): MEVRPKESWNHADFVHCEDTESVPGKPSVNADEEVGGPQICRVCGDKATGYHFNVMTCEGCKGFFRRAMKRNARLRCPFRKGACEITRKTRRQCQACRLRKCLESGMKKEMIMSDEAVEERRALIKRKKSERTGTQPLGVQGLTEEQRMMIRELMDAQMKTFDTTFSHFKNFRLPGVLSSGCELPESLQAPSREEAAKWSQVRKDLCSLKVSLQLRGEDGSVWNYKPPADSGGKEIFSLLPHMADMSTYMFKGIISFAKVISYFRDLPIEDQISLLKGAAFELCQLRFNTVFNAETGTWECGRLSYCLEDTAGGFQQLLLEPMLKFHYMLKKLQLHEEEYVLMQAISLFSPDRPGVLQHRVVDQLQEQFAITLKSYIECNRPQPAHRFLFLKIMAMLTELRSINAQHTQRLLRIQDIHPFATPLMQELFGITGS
Compound,outcome,AC50
CC(C)(C)N(NC(=O)c1ccc(Cl)cc1)C(=O)c1ccccc1,inactive,
CC1(C)CN=C(NN=C(/C=C/c2ccc(C(F)(F)F)cc2)/C=C/c2ccc(C(F)(F)F)cc2)NC1,,7.48 µM (active)
CCCCN(CC)C(=O)SCCC,inactive,
CO/N=C(/C(=O)OC)c1ccccc1COc1ccccc1C,inactive,
O=P(OCC(Br)CBr)(OCC(Br)CBr)OCC(Br)CBr (stereo not given),,0.423 µM (active)
OCC1CO1 (stereo not given),inactive,
O=NN1CCCC1,inactive,
CCCCCCCc1ccc(O)cc1,inactive,
CCCCOCCOP(=O)(OCCOCCCC)OCCOCCCC,,5.67 µM (active)
CCCCN(CCCC)N=O,inactive,

# Target: guinea pig Sigma Receptor, Non-selective Binding, SIGMAR1 (gene 100135589) (UniProt Q60492)
# Assay: NVS_OR_gSIGMA_NonSelective: NovaScreen (NVS) Nuclear Receptor Binding Assay for guinea pig Sigma Receptor, Non-selective Binding (AID 2283367)
# Method in brief: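 gp brain membr., radioligand displacement, 1 h, filtration + scint. counting; DMSO = baseline; 25 uM x2 primary, conc.-response confirm.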
# Chain of guinea pig Sigma Receptor, Non-selective Binding, SIGMAR1 (gene 100135589) (Q60492 whole entry, looked up): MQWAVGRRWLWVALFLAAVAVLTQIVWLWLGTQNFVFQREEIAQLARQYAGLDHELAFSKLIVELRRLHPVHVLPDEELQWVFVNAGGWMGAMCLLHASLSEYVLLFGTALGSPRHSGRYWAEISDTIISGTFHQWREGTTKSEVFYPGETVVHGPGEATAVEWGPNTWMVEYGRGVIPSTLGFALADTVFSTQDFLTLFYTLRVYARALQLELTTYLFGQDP
Compound,outcome,AC50
CCN(CC)c1ccccc1,inactive,
CCCCN(CCCC)SN(C)C(=O)Oc1cccc2c1OC(C)(C)C2,,4.72 µM (active)
O=C(O)C(Cl)Cl,inactive,
CCCCN(CCCC)N=O,,25 µM (active)
c1ccc2c(c1)Nc1ccccc1S2,inactive,

# Test system: guinea pig Dopamine Transporter (DAT), gene 100714898
# Assay: NVS_TR_gDAT: NovaScreen (NVS) Transporter Assay for guinea pig Dopamine Transporter (DAT) (AID 2283369);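 note: active compounds lower bound radioligand signal relative to DMSO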
# Procedure: NVS_TR_gDAT is a biochemical, single-readout assay that uses extracted gene-proteins from Guinea pig striatal membranes in a tissue-based cell-free assay. Measurements were taken 2 hours after chemical dosing in a 48-well plate.NVS_TR_gDAT is one of one assay component(s) measured or calculated from the NVS_TR_gDAT assay. It is designed to make measurements of radioligand binding, a form of binding reporter, as detected with scintillation counting signals by Filter-based radiodetection technology.Data from the assay component NVS_TR_gDAT was analyzed into 1 assay endpoint. This assay endpoint, NVS_TR_gDAT, was analyzed in the positive analysis fitting direction relative to DMSO as the negative control and baseline of activity. Using a type of binding reporter, loss-of-signal activity can be used to understand changes in the binding as they relate to the gene Slc6a3. Furthermore, this assay endpoint can be referred to as a primary readout, because the performed assay has only produced 1 assay endpoint. To generalize the intended target to other relatable targets, this assay endpoint is annotated to the transporter intended target family, where the subfamily is neurotransmitter transporter.
# Binding assays used specific radioligands (tritiated, iodinated) with non-radioactive competitive displacement ligands in agonist or antagonist protocols (as indicated) and various reference compounds and inhibitors to titrate specific binding to receptors and transporters. Most enzyme assays (CYPs, kinases, phosphatases, proteases, HDACs) used recombinant protein and specific substrates (fluorescence mostly, some colorimetric and radioactive) and inhibitors, followed by a biochemical separation of substrate and product. All assays for the biochemical HTS were initially run in duplicate at a single concentration (10 uM for CYP450 assays and 25 uM for all others). Assay-chemical combinations meeting a pre-defined threshold (e.g., 30% inhibition and other criteria defined below) were then run in singleton concentration-response format with maximum concentration of 20 uM for CYPs and 50 uM for all others. Each assay was run with positive and negative controls, and concurrent controls on every plate. The follow-up (secondary) screen tested active chemical-pairs in concentration series, as well as a few additional assays not tested in the primary screen, some selected negative inactives, and several cases re-run in the concentration series for confirmatory purposes.
Compound,outcome,AC50
CC(C)(C)c1ccc(O)cc1,inactive,
CC(C)Nc1ccc(Nc2ccccc2)cc1,,25 µM (active)
CSC(C)(C)C=NO,inactive,
CCC(C)(C)c1ccc(O)cc1,,17.3 µM (active)
O=P(Oc1ccccc1)(Oc1ccccc1)Oc1ccccc1,,18.8 µM (active)
